PubChem BioAssay (NCATS)
Records with an inconclusive call do not appear. Active and inactive are the calls of the source. The call rests on the fitted dose curve; in most records, active means well fitted inhibition curve with a large enough effect; inconclusive means small, poorly fitted or top-dose-only effect; inactive means flat fitted curve, though single readings scatter.

assay: qHTS for Inhibitors of Plasmodium falciparum (DD2) proliferation (AID 504314);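 further: parasite DNA measured by SYBR Green fluorescence after red cell lysis; plate controls were DMSO vehicle for no effect and artemisinin wells for full effect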; conditions: P. falciparum Dd2 in erythrocytes, SYBR Green growth, 72 h; series mostly up to 6.11 µM; activity, negative = inhibition: at the top concentration
Method in brief: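 Erythrocytes infected with P. falciparum (0.3% parasitemia, 2.5% hematocrit final) were incubated with compounds for 72 h at 37C, 5% CO2. Parasite DNA was detected by SYBR Green I fluorescence after saponin/Triton lysis, normalized to artemisinin (0.29 uM) and DMSO controls.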

activity, negative = inhibition, inactive:
CCN(CCNC(=O)[C@H]1C=C(OC)C(=O)C[C@H](c2ccccc2)[C@@H]1C)C(C)=O -4.6%
CC1=C[C@@H](C)O[C@@]2(C1)C(=O)Nc1cccc(Br)c12 -13.8%
Cc1cccc(C)c1Nc1oc(-c2ccccc2)nc1-c1cccc2ccccc12 -12.9%
C[C@@H]1CC[C@H]2C(=O)N(Cc3cccc([N+](=O)[O-])c3)C[C@H](O)CN2[C@@H]1c1cccc(Br)c1 -10.9%
CC(C)=CCCC(C)=CCN1C(=O)[C@]2(O[C@H](C)CC3=CCCC32)c2c(Br)cccc21 (stereo partly drawn) -7.58%
Cc1ccccc1Nc1oc(-c2ccccc2)nc1C=Cc1ccccc1 -15.7%
C=C(COC)C1=CCC(C(=O)OC)(C(=O)OC)[C@@H](C[N+](=O)[O-])c2ccccc21 -12.3%
CC(C)=CCCC(C)=CCN1C(=O)[C@@]2(C[C@@H](C)C[C@@H](C)O2)c2ccccc21 -16.2%
CC12C=C(C=Cc3ccc(C(F)(F)F)cc3)C(C)(C1)C(c1ccc(C(F)(F)F)cc1)CC2=O (stereo not drawn) -8.4%
COc1ccc2c(c1)[C@@]1(OCCC=C[C@@H]1C)C(=O)N2Cc1ccc(F)cc1 -12.1%
CCC=C1C(=O)[C@]2(C(=O)c3ccccc3)C[C@H]3CCC(CCC)(C2=O)[C@@]13OC -7.25%
COc1ccc2c(c1)[C@@]1(OCCC=C[C@@H]1C)C(=O)N2CC=C(C)CCC=C(C)C -3.94%
COc1cccc([C@@H]2Oc3ccc(OC)cc3C(=O)[C@@H]2OC(=O)N[C@H]2CCCc3ccccc32)c1 -23.5%
CCCCCCCc1cc2ccccc2c2c(C(=O)OC)c(C(=O)OC)c(C(=O)OC)n12 -10.6%
Cc1cc(C)c(-c2cc([C@H](C)ON=C[C@@H](C)[C@H](OCc3ccccc3)C(C)C)on2)c(C)c1 -8.65%
COC(=O)C1=C(C(=O)OC)[C@@H]2N(C)c3ccccc3[C@@]23CCC(=O)N(Cc2cc(OC)c(OC)c(OC)c2)C3=N1 -11.7%
COCOc1c2c(c(OCOC)c3c(OCOC)cccc13)C(=NNS(=O)(=O)c1ccc(C)cc1)C1=C2CCCC1 -11.4%
CC1=CC[C@@H](COc2ccccc2)O[C@@]2(C1)C(=O)Nc1ccccc12 -12.1%
C=C(C)C1CC23C(=O)[C@]4(C(=O)c5ccccc5)C[C@@]5(C)CCC(CC2C1(C)C)(C4=O)[C@@]35OC (stereo partly drawn) -12.2%
CC(C)OC(=O)[C@H](C)NC(=O)N1CCc2nc(-c3ccccc3)c3c(c2C1)CO[C@@H](C)C3 -7.45%
C=CCCCC=C(C)[C@H](OCc1ccc(OC)cc1)[C@H](CCC=C(C)C(N)=O)OC -9.21%
CCOC(=O)C1(C(=O)OCC)CC2=C(C=CC3=C(C=C2)CC(C(=O)OCC)(C(=O)OCC)C3)C1 -2.61%
Cc1ccc2[nH]c3nc(CCCn4ccnc4-c4ccccc4)nnc3c2c1 -9.19%
CCCCCCCC1=Cc2ccccc2C(CC(=O)c2ccccc2)N1C(=O)OC (stereo not drawn) -4.11% [at 1.12 µM]
CCCCCCCC1Cc2ccccc2C(C(C(=O)OC)C(=O)OC)N1C(=O)OC (stereo not drawn) -11%
COC1=C[C@H](C(=O)NC2CCN(Cc3ccccc3)CC2)[C@@]2(C)Cc3ccccc3[C@@H]2CC1=O -11.5%
COC(=O)N[C@H](C(C(=O)OC)=C(C)NCc1ccccc1)c1ccccc1 -5.35%
C[C@@H]1C=CCCO[C@]12C(=O)N(Cc1ccccc1C(F)(F)F)c1cccc(Br)c12 -12.5%
CC(Nc1oc(-c2ccccc2)nc1-c1ccccc1)c1ccccc1 (stereo not drawn) -8.26%
COc1cccc(C(CC2=CCCCC2)NC(=O)C(F)(F)F)c1 (stereo not drawn) -12.9%
C=C(C(C)=O)C(O)c1ccco1 (stereo not drawn) -9.18%
COC(=O)C(C(=O)OC)c1ccccc1[N+](=O)[O-] -6.7%
CC(C)=CCCC(C)=CCN1C(=O)[C@]2(OCCC=C[C@H]2C)c2ccccc21 -24.3%
COC(=O)N[C@@H](c1ccccc1)C(C(=O)OC)C(=O)OC -3.57%
CCCCCCCc1cc2ccccc2c2c(C(=O)OC)c(C)c(C(=O)OC)n12 -12.3%
COc1cc(C(CC2=C(c3ccccc3)Cc3ccccc32)NC(=O)C(F)(F)F)cc(OC)c1OC (stereo not drawn) -12.1%

Potency, inactive:
CCCCCCCC1=Cc2ccccc2C(C(C(=O)OC)C(=O)OC)N1C(=O)OC (stereo not drawn)
COc1ccc(-c2nc3c(c4c2C[C@H](c2ccccc2)OC4)CN(C(=O)C2CC2)CC3)c(C)c1
